# Experimental data as given in ChEMBL document CHEMBL3988442, “University of Dundee, Small-Polar-MMV Screening Library” (2021).
# Hit rate of the full screen: of about 48,000 compounds, about 13,000 (27%) showed an effect of 50% or more. Some of the results follow.
# System: Wolbachia pipientis
# Test: Anti-Wolbachia Cell-Based Screen
# Type: functional
# Set-up: scale not given: in the data most compounds retested in dose-response had high values
# Conditions: 5 µM
row,Compound,Percent Effect [%]
1,CN1[C@@H](C(=O)NCC2CC2)C[C@@H]2CN(Cc3ccoc3)C[C@@H]21,87.47
2,CC(C)S(=O)(=O)Cc1cccc(NC(=O)c2ccc[nH]2)c1,19.64
3,CC(C)[C@H]1CN(S(=O)(=O)c2cccnc2)C[C@@H]1N,-3.763
4,O=C(c1coc(COc2cccc(F)c2)n1)N1CC[C@H](O)[C@@H](O)C1,-11.67
5,CCO[C@H]1CN(CC2CCOCC2)[C@@H]2CCCO[C@H]12.O=C(O)C(F)(F)F,93.44
6,Cc1nccc(C(=O)N2CCOC(c3nc(C(C)C)n[nH]3)C2)n1 (stereo not drawn),122.6
7,O=C1OC2(CCNCC2)CN1CC(=O)N1CCCC1c1ccco1 (stereo not drawn),-0.7494
8,COc1cccc2c1OCCCN(c1nc3c(c(=O)[nH]1)CCNCC3)C2,-4.298
9,CN(C)CCN1C[C@@H]2CN(S(=O)(=O)c3ccccc3)C[C@@H]2C1=O.O=C(O)C(F)(F)F,104.5
10,Cc1ccc(NC2(C(=O)NCCCN)CCCC2)cc1,-6.352
11,CCNC(=O)CNC(=O)Nc1cccc(Cl)c1SC(F)F,-15.46
12,CC1CCc2nc(NS(=O)(=O)c3cnn(C)c3)sc2C1 (stereo not drawn),97.97
13,Cc1nsc(NC(=O)N2CCCCC2CCO)n1 (stereo not drawn),17.59
14,COc1cccc(CNc2nc(O)cc(C3CC(=O)N(C)C3)n2)c1 (stereo not drawn),-3.669
15,Cc1cnn(CC2CN(Cc3cccnc3)CCO2)c1 (stereo not drawn),94.04
16,O=C(NCC1CCCN(Cc2cccc3nonc23)C1)c1ccc[nH]1 (stereo not drawn),22.2
17,CCOCC1CCN(C(=O)C(c2c(F)cccc2F)N(C)C)CC1 (stereo not drawn),-13.66
18,CCCNCc1cn(C)nc1-c1cccnc1.Cl,13.76
19,Cc1cnc(NCCCN2CCCCC2CO)nc1 (stereo not drawn),67.94
20,O=C(c1ccc2c(c1)OCO2)N1C[C@H](OCC2CC2)[C@H]2COC[C@H]21,-18.04
21,CC(C)c1cc(COCCC(=O)O)no1,121.8

row,Compound,Percent Effect [%]
1,Cn1ccc(CN2CCCC(CNS(C)(=O)=O)C2)cc1=O (stereo not drawn),2.475
2,COc1ccc(CN2C[C@@H]3OCC(=O)N(Cc4nccn4C)[C@@H]3C2)cc1,-2.723
3,CC(NC(=O)Cc1ccon1)c1ccc(OCC2CC2)c(F)c1 (stereo not drawn),0.6015
4,COc1ncc(-c2cc(NC3CCCC3)nc3[nH]ccc23)c(OC)n1,5.51
5,O=c1n(Cc2ccccc2F)nc2ncccn12,224.5
6,Cn1nnnc1SCCC(=O)NCC(C)(C)c1ccccc1F,-11.64
7,COc1ccc(CN2CC[C@H](NC(C)=O)[C@@H](O)CC2)c(OC)c1,-2.423
8,O=C(Nc1ccc(-c2ccccc2)cn1)C1CCN(C(=O)C2CC2)CC1,26.94
9,CN1CC(=O)N(C2CCC2)Cc2c(NC3CCNCC3)ncnc21,107.9
10,CC(C)NC(=O)N1CCC2(COCc3cnc(-c4ccccc4)nc32)C1 (stereo not drawn),-4.544
11,NS(=O)(=O)Cc1ccc(CNc2cncc(-n3cccn3)n2)cc1,114
12,O=C(Nc1cccc(CN2CCOC2=O)c1)N1CCSCC1,46.29
13,O=C(CSC1=NS(=O)(=O)c2cc(F)ccc2N1)Nc1cccc(Cl)c1,1.822
14,Cc1nc(C)c(CC(=O)N2CCC(Oc3ccccc3)CC2)c(=O)[nH]1,3.027
15,CC(C)(C)N1CC(C(=O)NCc2nc(C3CCCCC3)no2)CC1=O (stereo not drawn),-1.29
16,Cc1nc(CN(C)CC2CCCN2c2cccnn2)oc1C (stereo not drawn),2.068
17,Cc1ccc([C@@H]2CN(C(=O)c3ccon3)C[C@H]2NC(=O)C2CC2)cc1,-0.9032
18,CC(C)(C)n1ncc(C(=O)NCCCC(N)=O)c1C(F)(F)F,6.459
19,CN1Cc2ccccc2CC2(CCN(c3ncc(F)cn3)CC2)C1=O,-14.24
20,CN(CC(F)(F)F)C(=O)CNC(=O)N1CCCC(N(C)C)C1 (stereo not drawn),95.13
21,CC(C)N(C)[C@@H]1CCN(c2ncccn2)[C@H]1Cc1ccncc1.O=C(O)C(F)(F)F.O=C(O)C(F)(F)F,-5.254

row,Compound,Percent Effect [%]
1,COCCN1C[C@@H]2CN(S(=O)(=O)c3cccs3)C[C@@H]2C1=O,-21.25
2,CCc1nnc2n1CCN(C(=O)CN(C)Cc1ccccc1)C2,-3.292
3,COc1nc(C)c(C(=O)N2CCC(C(O)Cc3ccccc3)CC2)s1 (stereo not drawn),114.7
4,O=C(O)C(F)(F)F.O=C1[C@H]2CN(C3CCOC3)C[C@H]2CN1c1ccccc1 (stereo partly drawn),-7.814
5,Cn1ccnc1CN1CCCC1c1noc(C2CC2)n1 (stereo not drawn),3.243
6,Cn1ccnc1C(O)(CCNCc1ccco1)C(F)(F)F (stereo not drawn),-13.62
7,Fc1cnc(N2CCCn3cnc(COc4cccnc4)c3C2)nc1.O=C(O)C(F)(F)F,88.73
8,Cn1ccnc1C1CCCN(C(=O)c2cc(F)cc(F)c2)C1 (stereo not drawn),106.9
9,CCN(Cc1cccc(F)c1)S(=O)(=O)N1CCOCC1,-36.14
10,COCc1nccc(C2CCCN(Cc3cccc(C#N)c3)C2)n1 (stereo not drawn),-9.239
11,CC1(C)CN(Cc2ccncc2)CCS1(=O)=O,93.26
12,CCn1nc(C)c(CN(CCCOC)Cc2ccccn2)c1C.O=C(O)CC(O)(CC(=O)O)C(=O)O,71.01
13,CN(C)CCOc1ccccc1N1CCN(C(=O)C(C)(C)C#N)CC1,12.48
14,Cc1cccc(OCCNC(=O)CN2CCCC2Cn2cccn2)c1 (stereo not drawn),-3.043
15,CNC(C(=O)N1CCC(c2nccn2C(C)C)CC1)c1ccccc1 (stereo not drawn),12.05
16,Cc1cc2n(n1)CC(CNC1CCN(Cc3ccncc3)CC1)CN2 (stereo not drawn),3.296
17,CC(C)(C)c1cc(NC(=O)CN2CCCC2Cn2cncn2)on1 (stereo not drawn),8.198
18,CC1CCCN(S(=O)(=O)NCc2ccccc2Cn2cncn2)C1 (stereo not drawn),105.5
19,O=C(c1cn(CC(=O)N2CCCC2)c2ccccc12)C1CC1,-23.59
20,Cc1csc(Nc2nccnc2C2CCCN2CC(N)=O)n1 (stereo not drawn),113.4
21,Cc1cc(NC(=O)C(C)Nc2cccc(COCc3ccco3)c2)no1 (stereo not drawn),96.95
